Hsp90 Hop PPI = changes Hsp90-Hop TPR2A binding signal, up or down. AlphaScreen TPR2A-His6 binding biotin-Hsp90 C-terminal peptide. Potency, µM (titrated, usually from 57 µM), for inactives: top-dose activity change, negative = inhibition. 71,000 tested, 0.44% active. AID 595; active means well fitted curve in either direction with a large enough effect; inconclusive means small, poorly fitted or top-dose-only effect, or another doubt; further: potency means the concentration at half of the fitted maximal effect; on the % scale 0 is the no-effect control and ±100 the full control effect
ERK AVP block = blocks ERK signaling stimulated by vasopressin. HEK293-V1b, vasopressin-stimulated pERK AlphaScreen. Potency, µM (highest dose often 57.5 µM), for the others: at the top dose activity, negative = inhibition, hits mostly inhibitors. 72,000 tested, 0.99% active; further: potency means the concentration at half of the fitted maximal effect; on the % scale 0 is the no-effect control and ±100 the full control effect; nearly all actives have a fitted effect of over 55% in size
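Phosphorylated ERK1/2 detected via AlphaScreen bead proximity in lysates of V1b-expressing HEK293 cells given 25 nM vasopressin for 5 min after 30 min compound exposure (37 °C). AC50 from Hill equation; basal DMSO 0%, vasopressin 100%.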
Tau filament bind = binds recombinant human tau filaments. Potency, µM (doses to about 57.1 µM), for the others: at the highest dose activity change, negative = inhibition. P10636. recombinant tau filaments, thioflavin S fluorescence, 15 h; filaments grown with octadecylsulfate alongside compound. 71,000 tested, 2% active;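 further: potency means the concentration at half of the fitted maximal effect; on the % scale 0 is the no-effect control and ±100 the full control effect; actives lower thioflavin S fluorescence by blocking filaments or displacing dye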
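His-tagged recombinant human tau (exons 2, 3, 10; 1 uM final) fibrillized with 30 uM sodium octadecylsulfate, 15 h at 37 C, in pH 7.4 HEPES buffer with 10 uM thioflavine S and 5 mM DTT. Reduced ThS fluorescence (450/510 nm) marks activity.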
TsaE inh = YjeE (TsaE) inhibition, E. coli | purified YjeE enzyme, qHTS inhibition assay | Potency, µM | 71,000 tested, 0.05% active
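Purified YjeE (10 uM) with BODIPY Texas Red-labeled ADP probe (2 uM); compounds pin-transferred, 15 min at room temperature. Binding inhibition read as decreased fluorescence polarization; ADP titration as control.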
DNA Pol III inh = blocks replication by bacterial DNA polymerase III holoenzyme; Potency, µM (top dose mostly 57.1 µM), inactives show at the highest dose activity change, negative = inhibition; 71,000 tested, 0.25% active; reconstituted DNA polymerase III holoenzyme replication, biochemical; AID 603; further: potency means the concentration at half of the fitted maximal effect; on the % scale 0 is the no-effect control and ±100 the full control effect
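Reconstituted *E. coli* holoenzyme (0.35 nM Pol III, 1 nM beta, 154 nM SSB, 2 nM primase) was preincubated with compound for 15 min at RT. Synthesis on 1.4 nM ssM13Gori ran 35 min, then was stopped with PicoGreen/EDTA and read as dsDNA fluorescence.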
15-hLO inh = inhibitors of human 15-lipoxygenase (ALOX15). AID 887. P16050. purified 15hLO-1, xylenol orange hydroperoxide absorbance. Potency, µM (doses to about 57.1 µM), for the others: at the top dose activity change, negative = inhibition, most hits filed as inhibitors. 74,000 tested, 1.4% active; further: potency means the concentration at half of the fitted maximal effect; on the % scale 0 is the no-effect control and ±100 the full control effect; nearly all actives have a fitted effect of over 55% in size
Target sequence (P16050 whole entry, looked up): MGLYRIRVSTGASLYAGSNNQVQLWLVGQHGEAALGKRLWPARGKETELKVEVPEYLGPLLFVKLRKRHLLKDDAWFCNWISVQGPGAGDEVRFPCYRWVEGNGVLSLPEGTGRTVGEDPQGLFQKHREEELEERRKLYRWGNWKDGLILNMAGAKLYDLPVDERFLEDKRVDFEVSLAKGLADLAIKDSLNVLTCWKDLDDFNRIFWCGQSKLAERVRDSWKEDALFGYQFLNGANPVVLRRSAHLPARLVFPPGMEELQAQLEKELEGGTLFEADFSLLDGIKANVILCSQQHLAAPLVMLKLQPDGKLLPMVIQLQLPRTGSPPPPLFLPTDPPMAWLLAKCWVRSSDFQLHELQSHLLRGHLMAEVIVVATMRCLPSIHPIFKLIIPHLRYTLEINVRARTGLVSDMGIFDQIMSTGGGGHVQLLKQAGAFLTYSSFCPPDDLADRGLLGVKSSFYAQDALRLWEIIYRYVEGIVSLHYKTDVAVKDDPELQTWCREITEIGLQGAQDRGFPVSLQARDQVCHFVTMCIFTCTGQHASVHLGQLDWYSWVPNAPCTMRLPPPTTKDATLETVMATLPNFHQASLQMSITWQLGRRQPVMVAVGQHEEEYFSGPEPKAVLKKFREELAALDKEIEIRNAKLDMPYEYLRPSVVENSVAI
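Compounds were preincubated 15 min at room temperature with 40 nM purified human enzyme (25 mM Hepes pH 7.5, 0.01% Triton X-100); 50 uM arachidonic acid reacted 6 min. Fe-xylenol orange detection, 30 min, absorbance ratio 573/405 nm.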
Active calls of the source: *; i = inactive; ? = inconclusive; . = not tested or not shown; ! = not confirmed by another sample; [ ] = dose if it differs, or a comment. Sampled rows, rich in hits. Any-hit rate of the full collection: about 4.2%. Unless noted, the call rests on the fitted dose curve; in most records, active means well fitted curve in the direction sought with a large enough effect; inconclusive means small, poorly fitted or top-dose-only effect, or another doubt; inactive means no such curve, though single readings can be large; an effect the other way counts as inactive or inconclusive.

SMILES | Hsp90 Hop PPI | ERK AVP block | Tau filament bind | TsaE inh | DNA Pol III inh | 15-hLO inh
CCOc1ccccc1CNC(=O)c1cc2occc2n1C | ? | 20µM* | -16% | i | 3% | 20µM*
Cc1csc(NC(=O)c2cccc(S(=O)(=O)N3CCCCC3)c2)n1 | -2% | -13% | 8% | i | 13% | -9%
Cc1cc(N)n2ncc(-c3cccc(Br)c3)c2n1 | 11%[11 µM] | -2% | 1.6µM* | i | -2%[11.4 µM] | -23%[11.4 µM]
CCCCNC(=O)c1cc2c(=O)n3cccc(C)c3nc2n(Cc2ccccc2)c1=N | -4% | 3% | 0.2µM* | i | -1% | -7%
CCSc1ccccc1C(=O)Nc1cc(C)on1 | ? | 33% | -4% | i | -2% | 13µM*
CCc1c2c(nc3c(C(C)C)cccc13)-c1cccc(=O)n1C2 | ? | -8% | 174% | i | -10% | .
Nc1nc(-c2ccco2)c(-c2ccco2)s1 | ? | ? | ? | i | ? | 20µM*
CC(C)c1cccc2nc3c(c([Si](C)(C)C)c12)Cn1c-3cccc1=O | ? | 35% | 32µM* | i | -6% | .
c1cc(Nc2ncnc3sccc23)cc(-c2nnc3n2CCCCC3)c1 | -3% | -4% | 2% | i | -6% | -2%
COc1ccc(OC)c(NC2c3ncccc3C(=O)N2Cc2ccco2)c1 (stereo not drawn) | -12% | -28% | -29% | i | -4% | ?
Oc1c(-c2cc(-c3ccco3)[nH]n2)ccc2ccccc12 | ? | -15% | 16µM* | i | -6% | -18%
CCc1ccc(C2C(C#N)=C(N)SC(N)=C2C#N)s1 | -16% | ? | 25µM* | i | -4% | 10µM*
COc1ccccc1CNc1ncnc2ccc(-c3cccnc3)cc12 | -2% | 20µM* | 10% | i | 12% | -1%
Cc1ccc(-c2cc(-c3ccc(F)cc3)nc(N)c2C#N)o1 | -3% | 4% | 0% | i | -4% | -1%
Cc1ccc(C2C(C#N)=C(N)Oc3n[nH]c(C)c32)cc1 (stereo not drawn) | 0% | 4% | 3% | i | -5% | -9%
O=S(=O)(O)c1ccc2c(N=Nc3cccc4ccccc34)c(O)c(S(=O)(=O)O)cc2c1 | -29%[11 µM] | -23%[11.5 µM] | -11%[11.4 µM] | i | -9%[11.4 µM] | -2%[11.4 µM]
Cc1ccc(CNC(=O)c2cc3c(=O)n4cccc(C)c4nc3n(CC3CCCO3)c2=N)cc1 (stereo not drawn) | 1% | 2% | 1.3µM* | i | -6% | 0%
O=C(c1ccncc1)N1CCC2(CC1)CCN(C(c1ccccc1)c1ccccc1)CC2 | -4% | -26% | 13% | i | -7% | -14%
O=C1CCCC2=C1C(c1ccc3c(c1)OCO3)c1c([nH]n(-c3ccccc3)c1=O)N2 (stereo not drawn) | -3% | -16% | 195% | i | -13% | -7%
CSc1nc(N)c2ncn([C@H]3O[C@H](COP(=O)(O)OP(=O)(O)OP(=O)(O)O)[C@@H](O)[C@@H]3O)c2n1 | -3% | -11% | ? | 79µM* | -3% | -27%[25.6 µM]
O=C(CCCCn1c(=O)[nH]c2ccccc2c1=O)NC1CCN(Cc2ccccc2)CC1 | -6%[2.3 µM] | -26% | 2% | i | 1% | 7%
Cc1conc1NC(c1cccs1)c1ccc2cccnc2c1O (stereo not drawn) | 25µM* | -23% | 13µM* | i | 8% | ?
COc1ccc(OC)c(NS(=O)(=O)Cc2ccccc2)c1 | -24% | ? | 16µM* | i | -6% | -19%
CCOC(=O)c1c(C)oc2c1c(C(c1cccnc1)N1CCN(C)CC1)c(O)c1ccccc12 (stereo not drawn) | -3% | 5% | 0% | i | -3% | -30%
c1ccc2c(c1)CCN(c1nc3cc4c(cc3s1)OCO4)C2 | -12% | -8% | 1% | i | 3% | 10µM*
SMILES | Hsp90 Hop PPI | ERK AVP block | Tau filament bind | TsaE inh | DNA Pol III inh | 15-hLO inh
COCCn1c(=O)c(-c2ccccc2)nc2cnc(Oc3cccc(Cl)c3)nc21 | 0% | -19% | -28% | i | 12% | -3%
COc1ccccc1-c1ccc2ncnc(NCc3ccccc3)c2c1 | 0% | 16µM* | 62% | i | 8% | 10%
CCc1ccc(C2C(C#N)=C(N)SC(N)=C2C#N)cc1 | -4%[11 µM] | 3% | 12%[11.4 µM] | i | 2%[11.4 µM] | 0.63µM*
N#Cc1c(-c2ccco2)cc(-c2ccccn2)nc1N | -3% | 3% | -11% | i | -3% | 0%
Cc1ccc(NC(=O)CSC2=C(C#N)C(c3ccc4c(c3)OCO4)C3=C(CCCC3=O)N2)c(C)c1 (stereo not drawn) | -17% | -21% | 25% | i | -4% | 3.2µM*
COc1ccc2nc(C)cc(N3CCOCC3)c2c1 | -1% | -13% | -16% | i | -4% | -5%
O=C(NCc1ccco1)c1cccc2ccccc12 | -1% | -19% | -3% | i | -4% | -4%
O=C(N/N=C\c1ccccc1O)c1ccccc1O | 10µM* | ? | 32µM* | i | ? | -17%[25.6 µM]
CN(C)CCOC(=O)COc1ccc(Cl)cc1 | -1%[26 µM] | 4% | -6%[25.6 µM] | i | -5%[25.6 µM] | 0%
CC(C)COC(=O)C(C#N)c1nc2ccccc2nc1N1CCN(Cc2ccc3c(c2)OCO3)CC1 (stereo not drawn) | -5% | -2% | 2µM* | i | 1% | 3%
CCOc1ccc2nc(COC(=O)c3ccco3)c(C(C)=O)[n+]([O-])c2c1 | -1% | 0% | 6% | i | -3% | 2%
COc1ccccc1N1CCN(C(=O)C(F)F)CC1 | 2% | 6% | -1% | i | -4% | 3%
FC(F)(F)c1cnc(Nc2ccc(N3CCOCC3)cc2)c(Cl)c1 | -24% | -25% | 32µM* | i | -13% | -5%
Cc1occc1C(=O)N1CCN(c2ncccn2)CC1 | ? | -1% | 6%[11.4 µM] | i | -3%[11.4 µM] | 13%[11.4 µM]
O=C(NCCc1ccccc1)C1CCCN(S(=O)(=O)c2cccc3nonc23)C1 (stereo not drawn) | -6% | 2% | 28% | i | 4% | 6%
COc1ccccc1CCn1c(=O)c(-c2cccc(Cl)c2)nc2cncnc21 | -1% | -28% | 13µM* | i | 16% | -23%
O=C(NC1CCCC1)c1ccc(CS(=O)(=O)c2ccc(Br)cc2)o1 | -4%[2.3 µM] | -12% | ? | i | -4% | -4%
CCCCN1CCC(CCC(=O)c2cc(Cl)c(N)cc2OC)CC1 | -18% | -6% | 179% | i | -4% | -16%[25.6 µM]
N=c1cc(C2(O)CCCCC2)n2c(nc3ccccc32)s1 | -7% | ? | -1% | i | -5% | -11%
c1ccc(C2=NN[C@@H]3c4ccccc4-c4ccccc4N3C2)cc1 | -7%[11 µM] | ? | 4µM* | i | -15%[11.4 µM] | ?
CC(NC(=O)CC1Nc2ccccc2NC1=O)c1ccccc1 (stereo not drawn) | 0% | 28% | -1% | i | -2% | ?

High-throughput results from PubChem BioAssay.
